Drawing on the supplement of paper PMC10849652, this text covers log2 fold change for 39 targets.

Targets with a hit are over-represented here; the source holds about 8,800 in all. About 0.5% of all pairs of compound and target were hits.

Chain of UniProt P14314 (P14314 whole entry, looked up): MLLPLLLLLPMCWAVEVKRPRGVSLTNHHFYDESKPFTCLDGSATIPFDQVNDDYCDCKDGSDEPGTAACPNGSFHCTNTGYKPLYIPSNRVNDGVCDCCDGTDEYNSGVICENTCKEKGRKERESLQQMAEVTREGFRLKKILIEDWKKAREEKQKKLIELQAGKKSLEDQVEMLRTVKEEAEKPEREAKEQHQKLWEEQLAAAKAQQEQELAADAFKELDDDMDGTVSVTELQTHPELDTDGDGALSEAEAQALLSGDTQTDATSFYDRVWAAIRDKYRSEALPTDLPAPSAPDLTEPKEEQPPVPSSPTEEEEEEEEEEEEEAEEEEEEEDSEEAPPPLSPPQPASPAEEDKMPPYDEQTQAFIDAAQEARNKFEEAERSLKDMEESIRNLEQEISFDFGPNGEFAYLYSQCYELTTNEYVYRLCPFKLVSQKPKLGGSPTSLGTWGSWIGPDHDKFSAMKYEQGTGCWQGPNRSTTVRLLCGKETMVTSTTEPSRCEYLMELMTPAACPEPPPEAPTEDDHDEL
Chain of UniProt O15067 (O15067 whole entry, looked up): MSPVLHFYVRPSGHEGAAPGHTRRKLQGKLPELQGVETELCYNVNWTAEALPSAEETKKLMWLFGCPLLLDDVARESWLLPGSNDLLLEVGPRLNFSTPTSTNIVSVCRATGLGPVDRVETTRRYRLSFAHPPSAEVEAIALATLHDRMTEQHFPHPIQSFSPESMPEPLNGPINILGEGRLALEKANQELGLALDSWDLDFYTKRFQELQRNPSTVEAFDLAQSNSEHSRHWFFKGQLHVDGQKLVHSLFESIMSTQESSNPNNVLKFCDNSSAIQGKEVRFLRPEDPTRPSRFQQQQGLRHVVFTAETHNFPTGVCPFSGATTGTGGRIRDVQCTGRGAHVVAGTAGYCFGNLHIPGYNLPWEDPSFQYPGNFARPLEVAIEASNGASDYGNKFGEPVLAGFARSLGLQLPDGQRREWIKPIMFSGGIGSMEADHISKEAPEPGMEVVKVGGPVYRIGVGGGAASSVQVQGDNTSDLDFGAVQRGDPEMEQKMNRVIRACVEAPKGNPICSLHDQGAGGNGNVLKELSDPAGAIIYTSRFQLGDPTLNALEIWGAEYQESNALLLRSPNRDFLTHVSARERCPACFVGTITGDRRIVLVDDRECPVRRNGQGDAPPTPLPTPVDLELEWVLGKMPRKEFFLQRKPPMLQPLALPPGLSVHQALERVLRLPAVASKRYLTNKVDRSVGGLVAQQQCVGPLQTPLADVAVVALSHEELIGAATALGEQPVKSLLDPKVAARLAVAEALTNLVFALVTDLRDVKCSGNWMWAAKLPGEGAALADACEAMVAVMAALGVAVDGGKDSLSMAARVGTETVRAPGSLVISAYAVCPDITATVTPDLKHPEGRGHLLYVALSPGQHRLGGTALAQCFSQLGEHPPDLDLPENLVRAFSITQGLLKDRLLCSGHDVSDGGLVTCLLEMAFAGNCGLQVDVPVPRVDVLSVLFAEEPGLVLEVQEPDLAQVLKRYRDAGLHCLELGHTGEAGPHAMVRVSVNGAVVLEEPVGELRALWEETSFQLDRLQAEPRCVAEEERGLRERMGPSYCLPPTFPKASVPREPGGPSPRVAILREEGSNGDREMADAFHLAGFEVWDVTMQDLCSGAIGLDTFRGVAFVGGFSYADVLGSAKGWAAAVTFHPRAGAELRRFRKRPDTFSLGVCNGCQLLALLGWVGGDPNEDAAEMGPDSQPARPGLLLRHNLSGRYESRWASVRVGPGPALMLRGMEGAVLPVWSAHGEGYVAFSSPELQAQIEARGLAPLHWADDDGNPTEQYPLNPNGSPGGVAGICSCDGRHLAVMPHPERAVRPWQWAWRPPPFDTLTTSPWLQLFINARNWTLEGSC
Chain of UniProt P67775 (P67775 whole entry, looked up): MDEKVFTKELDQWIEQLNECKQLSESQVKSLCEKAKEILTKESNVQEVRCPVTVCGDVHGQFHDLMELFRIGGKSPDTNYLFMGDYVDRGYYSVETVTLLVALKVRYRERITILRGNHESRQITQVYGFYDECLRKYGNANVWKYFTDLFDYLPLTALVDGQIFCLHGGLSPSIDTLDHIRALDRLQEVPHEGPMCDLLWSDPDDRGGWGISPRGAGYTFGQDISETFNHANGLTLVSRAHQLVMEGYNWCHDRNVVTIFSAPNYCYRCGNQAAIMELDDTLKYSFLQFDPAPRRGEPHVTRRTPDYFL
Chain of UniProt P0CAP2 (P0CAP2 whole entry, looked up): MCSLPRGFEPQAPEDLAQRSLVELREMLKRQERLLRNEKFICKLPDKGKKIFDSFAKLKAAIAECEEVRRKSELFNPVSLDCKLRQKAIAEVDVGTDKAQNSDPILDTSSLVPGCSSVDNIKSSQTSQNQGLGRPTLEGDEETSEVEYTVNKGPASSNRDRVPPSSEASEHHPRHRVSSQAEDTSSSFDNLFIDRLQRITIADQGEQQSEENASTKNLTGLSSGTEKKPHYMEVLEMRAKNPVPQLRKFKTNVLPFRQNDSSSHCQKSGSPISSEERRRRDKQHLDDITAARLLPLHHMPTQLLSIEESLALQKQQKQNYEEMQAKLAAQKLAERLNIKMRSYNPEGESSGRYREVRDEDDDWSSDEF
Chain of UniProt P54277 (P54277 whole entry, looked up): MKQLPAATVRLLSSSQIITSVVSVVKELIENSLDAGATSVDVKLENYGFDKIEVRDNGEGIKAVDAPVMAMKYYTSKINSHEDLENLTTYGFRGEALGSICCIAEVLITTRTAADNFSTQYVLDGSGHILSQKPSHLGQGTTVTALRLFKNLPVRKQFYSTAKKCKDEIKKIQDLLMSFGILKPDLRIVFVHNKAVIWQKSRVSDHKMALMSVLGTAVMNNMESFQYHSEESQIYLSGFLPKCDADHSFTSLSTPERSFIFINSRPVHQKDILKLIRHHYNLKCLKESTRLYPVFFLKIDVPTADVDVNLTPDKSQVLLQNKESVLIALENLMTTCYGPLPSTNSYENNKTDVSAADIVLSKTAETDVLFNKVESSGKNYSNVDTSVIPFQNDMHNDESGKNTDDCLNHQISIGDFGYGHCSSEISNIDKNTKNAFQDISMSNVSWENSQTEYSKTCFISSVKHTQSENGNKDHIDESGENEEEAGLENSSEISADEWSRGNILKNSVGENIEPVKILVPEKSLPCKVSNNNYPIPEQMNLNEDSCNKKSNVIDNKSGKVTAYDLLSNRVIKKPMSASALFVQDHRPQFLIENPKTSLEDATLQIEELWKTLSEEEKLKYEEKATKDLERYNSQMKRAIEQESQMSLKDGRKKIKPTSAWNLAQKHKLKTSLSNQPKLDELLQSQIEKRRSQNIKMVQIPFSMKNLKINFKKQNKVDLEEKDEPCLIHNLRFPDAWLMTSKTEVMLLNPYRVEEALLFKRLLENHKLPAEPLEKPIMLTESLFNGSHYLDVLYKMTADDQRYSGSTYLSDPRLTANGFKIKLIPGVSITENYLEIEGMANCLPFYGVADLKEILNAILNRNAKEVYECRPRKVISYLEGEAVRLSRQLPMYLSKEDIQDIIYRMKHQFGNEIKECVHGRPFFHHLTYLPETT
Chain of UniProt Q12972 (Q12972 whole entry, looked up): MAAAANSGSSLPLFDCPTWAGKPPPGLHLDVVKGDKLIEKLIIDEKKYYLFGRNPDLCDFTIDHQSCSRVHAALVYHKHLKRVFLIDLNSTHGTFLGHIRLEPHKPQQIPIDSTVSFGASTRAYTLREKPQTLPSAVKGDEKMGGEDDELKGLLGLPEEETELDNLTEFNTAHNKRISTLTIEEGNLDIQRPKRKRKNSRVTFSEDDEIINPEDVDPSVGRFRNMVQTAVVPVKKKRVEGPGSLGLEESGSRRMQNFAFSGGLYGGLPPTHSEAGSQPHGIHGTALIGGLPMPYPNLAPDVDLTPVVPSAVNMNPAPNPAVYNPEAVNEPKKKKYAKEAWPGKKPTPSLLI
Chain of UniProt Q9H4Z3 (Q9H4Z3 whole entry, looked up): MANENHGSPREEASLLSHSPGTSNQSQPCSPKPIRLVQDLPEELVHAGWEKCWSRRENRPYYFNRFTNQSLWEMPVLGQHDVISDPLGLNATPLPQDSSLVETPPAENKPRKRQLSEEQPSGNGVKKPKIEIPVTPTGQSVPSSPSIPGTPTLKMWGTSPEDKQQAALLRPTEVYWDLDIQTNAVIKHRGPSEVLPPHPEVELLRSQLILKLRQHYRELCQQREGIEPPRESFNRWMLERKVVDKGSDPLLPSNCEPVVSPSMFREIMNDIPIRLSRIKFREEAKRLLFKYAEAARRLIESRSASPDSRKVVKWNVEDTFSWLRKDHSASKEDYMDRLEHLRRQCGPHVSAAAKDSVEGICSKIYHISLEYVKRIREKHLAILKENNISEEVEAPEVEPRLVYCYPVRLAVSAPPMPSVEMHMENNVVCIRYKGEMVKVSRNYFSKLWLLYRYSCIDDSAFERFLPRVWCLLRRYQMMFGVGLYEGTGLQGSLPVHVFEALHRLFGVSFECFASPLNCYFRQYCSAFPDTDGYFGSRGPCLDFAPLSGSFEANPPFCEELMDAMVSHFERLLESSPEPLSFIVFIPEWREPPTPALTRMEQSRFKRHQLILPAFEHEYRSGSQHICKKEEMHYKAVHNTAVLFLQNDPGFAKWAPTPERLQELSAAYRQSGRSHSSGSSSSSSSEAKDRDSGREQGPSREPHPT
Chain of UniProt Q15366 (Q15366 whole entry, looked up): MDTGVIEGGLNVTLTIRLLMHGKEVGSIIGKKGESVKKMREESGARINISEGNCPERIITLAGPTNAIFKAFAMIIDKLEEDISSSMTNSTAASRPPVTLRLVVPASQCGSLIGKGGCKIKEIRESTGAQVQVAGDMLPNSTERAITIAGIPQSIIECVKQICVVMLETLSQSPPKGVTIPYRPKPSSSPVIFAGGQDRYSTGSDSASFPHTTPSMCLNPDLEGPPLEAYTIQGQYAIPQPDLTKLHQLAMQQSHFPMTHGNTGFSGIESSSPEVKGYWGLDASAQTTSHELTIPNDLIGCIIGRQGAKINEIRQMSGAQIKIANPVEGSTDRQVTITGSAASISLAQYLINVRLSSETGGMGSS

Compound in one assay: Cc1nc(Nc2ncc(C(=O)Nc3c(C)cccc3Cl)s2)cc(N2CCN(CCO)CC2)n1 [dasatinib]
In words: log2 fold change, soluble protein after heating vs DMSO (PISA); higher = thermal stabilisation; K562 lysate, 10 uM; active = over 0.2 and 3.5 SD of the protein, either way, in both replicates (recomputed). The procedure, abridged:
(§1)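 Pellets of K562 cells were dounce-homogenised in PBS pH 7.4 with 1 mM MgCl2, and the crude extract was held at 1 mg/mL protein for a 30 min treatment with 10 μM compound. Aliquots were heated for 3 min over 48°C-58°C and pooled before NP-40 was added to 0.5% at 4°C. The supernatant from 21,000xg for 90 min was quantified by TMTpro 16plex LC-MS/MS with channel sums equalised. Values are reported from duplicates as log-two fold change in thermal stability relative to solvent controls.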
In the case of PRAME (UniProt P78395), the log2 fold change was -0.004 (inactive).

Take PWP2 (UniProt Q15269): the log2 fold change was -0.033 (inactive).

With POLA1 (UniProt P09884), the log2 fold change is 0.011 (inactive).

Turning to PCIF1 (UniProt Q9H4Z3), the log2 fold change is 0.118 (inactive).

As for PGLS (UniProt O95336), the log2 fold change was 0.001 (inactive).

As to PRKCSH isoform 2 (UniProt P14314), the log2 fold change was 0.088 (inactive).

In the case of PIP4K2B (UniProt P78356), the log2 fold change is 0.151 (inactive).

As to PPP1R8 (UniProt Q12972), the log2 fold change was 0.03 (inactive).

Regarding POLD1 (UniProt P28340), the log2 fold change was -0.023 (inactive).

For the target PIKFYVE (UniProt Q9Y2I7), the log2 fold change was -0.022 (inactive).

Take PPP2CA (UniProt P67775): the log2 fold change is 0.017 (inactive).

As to PLA2G4B isoform 6 (UniProt P0C869), the log2 fold change was -0.1 (inactive).

As to PCBP2 isoform 3 (UniProt Q15366), the log2 fold change is -0.019 (inactive).

In the case of PWP1 (UniProt Q13610), the log2 fold change is 0.065 (inactive).

PPP3CA isoform 2 (UniProt Q08209): the log2 fold change was 0.027 (inactive).

In the case of PMS1 (UniProt P54277), the log2 fold change was -0.011 (inactive).

On to PIK3R1 (UniProt P27986), for which the log2 fold change is -0.024 (inactive).

On to PKN1 isoform 2 (UniProt Q16512), for which the log2 fold change was -0.14 (inactive).

On to PTPN2 (UniProt P17706), for which the log2 fold change is -0.026 (inactive).

Regarding PIK3R2 (UniProt O00459), the log2 fold change is -0.023 (inactive).

Consider PIK3CB (UniProt P42338), for which the log2 fold change was -0.072 (inactive).

In the case of PRMT7 (UniProt Q9NVM4), the log2 fold change is 0.032 (inactive).

In the case of PRKCSH (UniProt K7ELL7), the log2 fold change is 0.014 (inactive).

On to PHGDH (UniProt O43175), for which the log2 fold change was -0.077 (inactive).

On to PRKACB isoform 2 (UniProt P22694), for which the log2 fold change is 0.025 (inactive).

For the target PTP4A1 (UniProt Q93096), the log2 fold change was 0.026 (inactive).

On to PIP5K1A (UniProt Q99755), for which the log2 fold change is -0.137 (inactive).

Regarding PFAS (UniProt O15067), the log2 fold change is -0.031 (inactive).

With PIGO (UniProt Q8TEQ8), the log2 fold change is -0.032 (inactive).

Consider PRKCSH (UniProt P14314), for which the log2 fold change was 0.037 (inactive).

As to PCBP3 (UniProt P57721), the log2 fold change was -0.005 (inactive).

In the case of POGK (UniProt Q9P215), the log2 fold change was -0.068 (inactive).

Turning to PMPCA (UniProt Q10713), the log2 fold change is 0.672 (active).

With PLIN2 (UniProt Q99541), the log2 fold change was -0.092 (inactive).

Take POLR2M (UniProt P0CAP2): the log2 fold change was -0.032 (inactive).

In the case of PDCD6IP (UniProt Q8WUM4), the log2 fold change was -0.023 (inactive).

Regarding PCF11 (UniProt O94913), the log2 fold change was -0.042 (inactive).

Regarding PLXND1 (UniProt Q9Y4D7), the log2 fold change is -0.045 (inactive).

In the case of PPP4R2 (UniProt Q9NY27), the log2 fold change was 0.029 (inactive).

Compound in the next assay: Cc1ncc(-c2ccnc(Nc3ccc(S(C)(=O)=O)cc3)n2)n1C(C)C
The assay is described as above. The procedure, abridged: as §1
In the case of PRAME (UniProt P78395), the log2 fold change was 0.001 (inactive).

In the case of PWP2 (UniProt Q15269), the log2 fold change is -0.032 (inactive).

With POLA1 (UniProt P09884), the log2 fold change is 0.017 (inactive).

In the case of PCIF1 (UniProt Q9H4Z3), the log2 fold change was 0.011 (inactive).

As for PGLS (UniProt O95336), the log2 fold change was 0.168 (inactive).

In the case of PRKCSH isoform 2 (UniProt P14314), the log2 fold change is 0.116 (inactive).

PIP4K2B (UniProt P78356): the log2 fold change is 0.093 (inactive).

Turning to PPP1R8 (UniProt Q12972), the log2 fold change was 0.034 (inactive).

In the case of POLD1 (UniProt P28340), the log2 fold change is -0.011 (inactive).

Turning to PIKFYVE (UniProt Q9Y2I7), the log2 fold change was -0.015 (inactive).

Regarding PPP2CA (UniProt P67775), the log2 fold change was 0.009 (inactive).

PLA2G4B isoform 6 (UniProt P0C869): the log2 fold change is -0.326 (inactive).

Consider PCBP2 isoform 3 (UniProt Q15366), for which the log2 fold change is 0.015 (inactive).

Regarding PWP1 (UniProt Q13610), the log2 fold change was 0.005 (inactive).

With PPP3CA isoform 2 (UniProt Q08209), the log2 fold change was -0.082 (inactive).

For PMS1 (UniProt P54277), the log2 fold change was -0.001 (inactive).

PIK3R1 (UniProt P27986): the log2 fold change is 0.058 (inactive).

Take PKN1 isoform 2 (UniProt Q16512): the log2 fold change was -0.002 (inactive).

Regarding PTPN2 (UniProt P17706), the log2 fold change was -0.041 (inactive).

For PIK3R2 (UniProt O00459), the log2 fold change is 0.003 (inactive).

On to PIK3CB (UniProt P42338), for which the log2 fold change is 0.094 (inactive).

PRMT7 (UniProt Q9NVM4): the log2 fold change is -0.029 (inactive).

Regarding PRKCSH (UniProt K7ELL7), the log2 fold change is 0.125 (inactive).

Turning to PHGDH (UniProt O43175), the log2 fold change was 0.005 (inactive).

For PRKACB isoform 2 (UniProt P22694), the log2 fold change was 0.091 (inactive).

Turning to PTP4A1 (UniProt Q93096), the log2 fold change is -0.057 (inactive).

For PIP5K1A (UniProt Q99755), the log2 fold change was -0.082 (inactive).

Regarding PFAS (UniProt O15067), the log2 fold change was -0.017 (inactive).

Turning to PIGO (UniProt Q8TEQ8), the log2 fold change is -0.19 (inactive).

For PRKCSH (UniProt P14314), the log2 fold change was 0.041 (inactive).

For PCBP3 (UniProt P57721), the log2 fold change is 0.018 (inactive).

As to POGK (UniProt Q9P215), the log2 fold change was -0.001 (inactive).

With PMPCA (UniProt Q10713), the log2 fold change was 0 (inactive).

Consider PLIN2 (UniProt Q99541), for which the log2 fold change was 0 (inactive).

As for POLR2M (UniProt P0CAP2), the log2 fold change was 0.012 (inactive).

With PDCD6IP (UniProt Q8WUM4), the log2 fold change is -0.006 (inactive).

On to PCF11 (UniProt O94913), for which the log2 fold change is 0.023 (inactive).

As for PLXND1 (UniProt Q9Y4D7), the log2 fold change was 0.092 (inactive).

Take PPP4R2 (UniProt Q9NY27): the log2 fold change is 0.005 (inactive).
